Where “and” joins values, the source holds several entries; their conditions need not be identical. Equal entries are not always repeated. Screen size: about 5,500 compounds; about 2,000 (36%) were called active. Another 18% or so got no clear call; they are omitted. Rule as the data show it: active = normalized growth mostly below about 0.91 (no sharp cut-off); inconclusive = no clear call, values can overlap the other calls; inactive = mostly above about 0.92. The list shows a part of the results.
Assay: chemical genetic growth profiling, strain panel (AID 1159580);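 also: tested at 20 µM; growth read once vehicle control cultures reached saturation at 30 °C; 1 = growth at the plate median or of vehicle wells; lower values mean less growth of the strain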
Settings: S. cerevisiae deletion strains, growth OD

Measured: normalized growth

CC(=O)O[C@@H]1CC2C(C)(C)C(=O)C=C[C@]2(C)C2CC[C@@]3(C)[C@H](c4ccoc4)OC(=O)[C@H]4O[C@]43[C@@]21C (stereo partly drawn)
inactive: locus YAL021C, strain ccr4, stronger effect = lower value 1.03 | locus YAL026C, strain drs2, stronger effect = lower value 0.99 | locus YAL030W, strain snc1, stronger effect = lower value 0.997 | locus YBL061C, strain skt5, stronger effect = lower value 1.01 | locus YBR009C, strain hhf1, stronger effect = lower value 0.981 | locus YBR021W, strain FUR4, stronger effect = lower value 0.983 | locus YBR023C, strain chs3, stronger effect = lower value 1.01 | locus YBR171W, strain sec66, stronger effect = lower value 0.982 | locus YBR229C, strain ROT2, stronger effect = lower value 0.997 | locus YBR231C, strain swc5, stronger effect = lower value 1 | locus YBR279W, strain paf1, stronger effect = lower value 1.01 | locus YCL011C, strain gbp2, stronger effect = lower value 0.994 | locus YCL016C, strain dcc1, stronger effect = lower value 1.02 | locus YCL029C, strain bik1, stronger effect = lower value 0.999 | locus YCL061C, strain MRC1, stronger effect = lower value 0.972 | locus YCL069W, strain vba3, stronger effect = lower value 0.968 | locus YCR088W, strain abp1, stronger effect = lower value 0.98 | locus YDL005C, strain med2, stronger effect = lower value 0.981 | locus YDL035C, strain GPR1, stronger effect = lower value 1 | locus YDL040C, strain nat1, stronger effect = lower value 0.998 | locus YDL074C, strain BRE1, stronger effect = lower value 0.988 | locus YDL101C, strain DUN1, stronger effect = lower value 1.01 | locus YDL134C, strain PPH21, stronger effect = lower value 0.997 | locus YDL185W, strain tfp1, stronger effect = lower value 1.01 | locus YDL192W, strain arf1, stronger effect = lower value 0.991 | locus YDR001C, strain nth1, stronger effect = lower value 0.972 | locus YDR069C, strain doa4, stronger effect = lower value 1 | locus YDR101C, strain arx1, stronger effect = lower value 0.984 | locus YDR137W, strain rgp1, stronger effect = lower value 0.95 | locus YDR159W, strain sac3, stronger effect = lower value 0.949 | locus YDR162C, strain NBP2, stronger effect = lower value 0.996 | locus YDR195W, strain ref2 1.02 | locus YDR297W, strain sur2, stronger effect = lower value 1.01 | locus YDR318W, strain mcm21, stronger effect = lower value 0.994 | locus YDR334W, strain swr1, stronger effect = lower value 1.02 | locus YDR335W, strain msn5, stronger effect = lower value 1.02 | locus YDR388W, stronger effect = lower value 0.994 | locus YDR392W, strain spt3, stronger effect = lower value 0.831 | locus YDR502C, strain sam2, stronger effect = lower value 0.981 | locus YEL003W, strain gim4, stronger effect = lower value 0.95 | locus YEL037C, strain rad23, stronger effect = lower value 0.973 | locus YEL061C, strain CIN8 (second series), stronger effect = lower value 0.973 | locus YEL061C, strain CIN8, stronger effect = lower value 0.996 | locus YER015W, strain faa2, stronger effect = lower value 1.01 | locus YER016W, strain bim1, stronger effect = lower value 1 | locus YER110C, stronger effect = lower value 0.997 | locus YER111C, strain swi4, stronger effect = lower value 0.985 | locus YER155C, strain BEM2 (second series), stronger effect = lower value 1 | locus YER155C, strain BEM2, stronger effect = lower value 1 | locus YER167W, strain BCK2, stronger effect = lower value 1.01 | locus YFR010W, strain ubp6, stronger effect = lower value 0.966 | locus YGL078C, strain dbp3, stronger effect = lower value 0.994 | locus YGL086W, strain mad1, stronger effect = lower value 1.01 | locus YGL167C, strain pmr1, stronger effect = lower value 1 | locus YGL173C, strain kem1, stronger effect = lower value 0.976 | locus YGL227W, strain vid30, stronger effect = lower value 0.961 | locus YGL240W, strain doc1, stronger effect = lower value 1.01 | locus YGL248W, strain PDE1, stronger effect = lower value 1 | locus YGL253W, strain hxk2, stronger effect = lower value 1.02 | locus YGR078C, strain PAC10, stronger effect = lower value 1.01 | locus YGR135W, strain pre9, stronger effect = lower value 0.998 | locus YGR252W, strain gcn5, stronger effect = lower value 0.993 | locus YHR013C, strain ard1, stronger effect = lower value 0.987 | locus YHR027C, strain rpn1, stronger effect = lower value 1.01 | locus YHR030C, strain SLT2, stronger effect = lower value 1.01 | locus YHR079C, strain IRE1 (second series), stronger effect = lower value 0.988 | locus YHR079C, strain IRE1, stronger effect = lower value 0.994 | locus YHR094C, strain hxt1, stronger effect = lower value 0.993 | locus YHR129C, strain ARP1, stronger effect = lower value 1 | locus YHR142W, strain chs7, stronger effect = lower value 0.987 | locus YHR200W, strain rpn10, stronger effect = lower value 0.997 | locus YIL066C, strain RNR3, stronger effect = lower value 1 | locus YIL073C, strain SPO22, stronger effect = lower value 0.969 | locus YIL125W, strain kgd1, stronger effect = lower value 0.994 | locus YIR030C, strain dcg1, stronger effect = lower value 0.989 | locus YJL092W, strain hpr5, stronger effect = lower value 0.992 | locus YJL095W, strain BCK1 (second series), stronger effect = lower value 1.02 | locus YJL095W, strain BCK1, stronger effect = lower value 0.983 and 0.999 | locus YJL115W, strain asf1, stronger effect = lower value 0.987 | locus YJL129C, strain trk1, stronger effect = lower value 0.928 | locus YJL134W, strain LCB3, stronger effect = lower value 1.01 | locus YJL154C, strain vps35, stronger effect = lower value 0.971 | locus YJL164C, strain tpk1, stronger effect = lower value 0.995 | locus YJL166W, strain qcr8, stronger effect = lower value 1 | locus YJL168C, strain set2, stronger effect = lower value 0.987 | locus YJL187C, strain SWE1 (second series), stronger effect = lower value 1.01 | locus YJL187C, strain SWE1, stronger effect = lower value 1.01 | locus YJR043C, strain POL32, stronger effect = lower value 1.01

— PubChem BioAssay AID1159580 (chemical genetic matrix, 2015)
